Rv3671c protease = inhibitors of M. tuberculosis serine protease Rv3671c | P9WHR9 | inhibition, % at 5.96 µM | 320,000 tested, 0.048% active; in the data active means inhibition above about 38%;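 further: extracellular domain of Rv3671c used as enzyme; 0% = enzyme with DMSO and 100% = no enzyme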
FBA Mtb inh = Mtb fructose-bisphosphate aldolase inhibition. P9WQA3. AID 588726. inhibition, % at 1 µM. 360,000 tested, 2.3% active. purified M. tuberculosis FBA, fluorescence read-out; in the data active means inhibition above about 27%;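 further: 0% = vehicle and 100% = reference inhibitor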
Vc quorum ag = induces V. cholerae light production without autoinducers; activation, % at 18.7 µM; 350,000 tested, 0.16% active; V. cholerae BH1578 lux reporter, luminescence, 6 h; in the data active means activation mostly above about 9.7%, no sharp cut-off
GDH-TPI counter = GDH-TPI coupled enzyme inhibition counter-screen. 360,000 tested, 1.2% active. GDH-TPI coupled enzyme counterscreen, NADH absorbance. inhibition, % at 4.8 µM; in the data active means inhibition above about 30%;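 further: 0% = DMSO wells and 100% = wells lacking the enzyme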
Mtb UGM inh = blocks M. tuberculosis UGM enzyme. purified UGM, fluorescence polarization probe displacement. inhibition, % at 10 µM. 320,000 tested, 0.06% active. AID 504406; in the data active means inhibition above about 10%, passing the limit was not always enough
Target sequence (P9WIQ1 whole entry, looked up): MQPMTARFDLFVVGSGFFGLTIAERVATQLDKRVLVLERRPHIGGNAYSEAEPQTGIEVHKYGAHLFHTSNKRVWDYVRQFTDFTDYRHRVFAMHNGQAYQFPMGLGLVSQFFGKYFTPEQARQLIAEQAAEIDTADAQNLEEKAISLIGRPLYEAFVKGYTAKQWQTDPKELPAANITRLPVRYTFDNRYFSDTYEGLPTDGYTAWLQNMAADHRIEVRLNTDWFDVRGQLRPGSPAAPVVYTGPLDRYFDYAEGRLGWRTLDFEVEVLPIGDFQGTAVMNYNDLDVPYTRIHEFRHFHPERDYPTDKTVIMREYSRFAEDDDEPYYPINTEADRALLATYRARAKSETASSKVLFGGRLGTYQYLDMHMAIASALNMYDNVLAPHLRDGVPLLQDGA
RecA splice inh = inhibitors of M. tuberculosis RecA intein splicing. AID 2221. cell-free RecA intein splicing, fluorescence. 290,000 tested, 0.75% active. inhibition, % (no concentration beside the values). P9WHJ3; in the data active means inhibition above about 30%;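 further: 0% = vehicle wells and 100% = reference inhibitor control wells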
GFP chromo cs = counter-screen: blocks GFP chromophore formation. shares compounds with RecA splice inh. cell-free GFP chromophore formation, fluorescence. EC50, µM. 2,100 tested, 83% active. AID 434968; call rule not given here
* marks the source's active call; other numbers are inactive results; i = inactive; x = not tested or not shown. This is a sample that favours compounds with a hit; in the whole collection about 4.1% have one here.

SMILES	Rv3671c protease	FBA Mtb inh	Vc quorum ag	GDH-TPI counter	Mtb UGM inh	RecA splice inh	GFP chromo cs
Cc1cc(C)n2nc(CC(=O)NNC(=O)COc3ccccc3)nc2n1	5	1	0	-3	0	-1	x
COc1cc(Cc2nccc3cc(OC)c(OC)cc23)c(S(=O)(=O)O)cc1OC	-1	3	i	6	-2	42*	>38
CC(NC(=O)COC(=O)c1cc(NS(=O)(=O)c2ccc(Cl)c([N+](=O)[O-])c2)ccc1O)C1CC2CCC1C2 (configuration not stated)	-28	0	i	4	1	48*	>38
COc1ccc(NC2CCCN(Cc3cccc4cnccc34)C2)cc1 (configuration not stated)	2	2	-1	15	-1	-2	x
COc1ccc(-n2c(=O)c3ccccc3c3ccccc3c2=O)cc1	2	5	0	-12	0	31*	x
CCC(CNc1cc(OC)cc2cccnc12)NC1CCCCC1 (configuration not stated)	21	-1	-1	13	5	67*	25*
COc1ccc(/C=C/C(=O)O)cc1S(=O)(=O)Nc1ccc2c(c1)OCO2	10	5	0	5	-4	-2	x
COc1ccc(N(Cc2cc(=O)[nH]c3ccccc23)C(=O)CCl)cc1	7	1	i	8	-1	x	15*
CCC1CCCCN1C(=O)COC(=O)COc1ccc(Br)cc1 (configuration not stated)	-2	2	1	2	1	x	x
COc1ccc(NC(=O)CC2SC(N3CCOCC3)=NC2=O)cc1OC (configuration not stated)	0	-3	i	-8	-2	x	x
CN(Cc1nc2ccccc2c(=O)[nH]1)C(=O)COc1ccccc1Cc1ccccc1	8	3	-2	-14	-2	x	x
C[C@H](CO)N1C[C@H](C)[C@@H](CN(C)C(=O)CN2CCOCC2)Oc2cc(Br)ccc2S1(=O)=O	x	3	0	-7	x	x	x
Cc1ccc2nc(-c3ccccc3)c(NC(=O)c3ccco3)n2c1	-2	-1	-1	0	1	-1	x
CC(=O)/C(N=Nc1ccc(C(=O)O)cc1)=C(\C)O	0	-5	-1	15	-3	4	x
Cc1cc(OCC(=O)NCc2ccccn2)c2c(C)c(Cc3ccccc3)c(=O)oc2c1	-16	21	0	2	-1	0	x
COc1ccc(/C=C2/C(=O)N(c3ccccc3)N=C2C)cc1OC	x	-1	-1	0	0	43*	9*
CC(=O)OCCN(C)c1cc(SC(C)C)c2nonc2c1[N+](=O)[O-]	14	-12	0	11	0	34*	>38
COc1ccc(NC(=O)c2cc3cc(OC)ccc3oc2=O)cc1	14	0	i	5	-1	x	x
O=c1[nH]c(Sc2ccc([N+](=O)[O-])cc2[N+](=O)[O-])nc2ccccc12	-7	1	-1	12	1	34*	31*
CC1=C(C)/C(=N/OC(=O)c2cccc([N+](=O)[O-])c2)C=CC1=O	-13	-10	i	25	0	47*	>38
COc1ccc(N=C2O/C(=C/c3sc(=S)n(CC4CCCO4)c3O)N=C2C#N)cc1 (configuration not stated)	-12	-5	0	5	-2	1	x
CN(C)S(=O)(=O)c1ccc(N2CCCC2)c(C(=O)NNC(=O)COc2ccccc2F)c1	-2	2	i	-3	0	-3	x
CSc1nnc(NC(=O)c2nc(S(=O)(=O)Cc3cccc(C)c3)ncc2Cl)s1	2	-1	0	10	0	81*	18*
O=c1ccn([C@@H]2O[C@H](CNS(=O)(=O)c3csc(-c4ccno4)c3)[C@@H](O)[C@H]2O)c(=O)[nH]1	x	1	i	-6	x	x	x
O=C1C(Cl)=C(N2CCOCC2)C(=O)N1c1ccccc1F	2	0	i	9	-2	x	7.2*
SMILES	Rv3671c protease	FBA Mtb inh	Vc quorum ag	GDH-TPI counter	Mtb UGM inh	RecA splice inh	GFP chromo cs
Cc1cc(=O)n(C2CCS(=O)(=O)C2)[nH]1 (configuration not stated)	-216	2	0	-4	3	93*	3.8*
CC(=O)Nc1ccc(NC(=O)N2CCOCC2)cc1	x	1	i	14	x	x	x
O=C(N/N=C/C=C\c1ccccc1)c1cnccn1	3	-2	i	25	3	0	x
CC(C)=CCC/C(C)=C/Cc1c(O)ccc(C(=O)/C=C/c2ccc(O)cc2)c1O	-61	-3	0	16	3	44*	>38
COc1ccccc1N1CCN(CC(=O)c2c(C)[nH]c3cc(C)ccc23)CC1	-7	-4	-1	0	-1	9	>38
CC(=O)Nc1nnc(-c2ccco2)o1	0	0	-1	-11	x	-7	x
O=C(c1c[nH]c(C(=O)C(Cl)(Cl)Cl)c1)c1ccc(F)cc1Cl	-11	10	0	5	-2	54*	23*
CC(C)c1[nH]nc2c1C(c1cccs1)C(C#N)=C(N)O2 (configuration not stated)	-5	-2	i	-10	1	62*	28*
C[C@@H]1ON(C)[C@H]2C[C@H]3c4cc(-c5cccc(F)c5)ccc4CCN3C(=O)[C@@H]12	x	-1	i	8	x	x	x
O=C1c2ccccc2-c2onc3ccc(Oc4ccccc4)c1c23	-62	-3	-1	11	1	86*	0.81*
CCN(Cc1ccccc1)C(=O)COC(=O)c1cc(S(=O)(=O)Nc2ccccc2OC)ccc1O	2	7	i	4	0	x	x
O=C(C[C@@H]1C/C=C/CCCC(=O)O[C@H](c2ccccc2)CNC1=O)NCCO	2	2	-1	4	5	x	x
O=C1CC(CSc2ccc(Cl)cc2)=NN1	-24	1	0	0	-1	91*	8.8*
COc1cc(NCCCC(C)N)c2ncccc2c1 (configuration not stated)	x	3	i	-1	x	88*	10*
CCCC(=O)Nc1nc2nc(-c3ccccc3)cc(-c3ccccc3)n2n1	-11	7	1	18	1	-2	x
Cc1cc(C)c(S(C)(=O)=O)c(Oc2cccc(C(F)(F)F)c2)n1	-3	3	0	2	0	33*	>38
CC1=NN(c2nc(-c3ccccc3)cs2)C(=O)C1	6	-4	i	4	2	66*	8.5*
O=C(c1cc2ccccc2oc1=O)N1CCOCC1	8	3	0	5	0	1	x
COc1cccc(CNC(=O)C2CC(=O)N(C3CCCCC3)C2)c1 (configuration not stated)	-13	1	0	7	2	0	x
CC(C)COc1cccc(C(=O)Nc2ccc(N3CCOCC3)cc2N2CCOCC2)c1	-6	3	i	0	2	2	x
